Laboratory results from PubChem BioAssay.
The source made the active and inactive calls.

Assays:
[1] = tested on: PRMT1 (protein arginine N-methyltransferase 1); assay: small molecules binding arginine methyltransferase PRMT1 – biochemical, small-molecule microarray, 635 nm fluorescence, primary screen (AID 1088); conditions: higher = more signal;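 also: binding of Prmt1 protein to compounds spotted on small-molecule microarray slides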
[2] = growth effects on S. cerevisiae YJM789 – YJM789 clinical isolate, OD600, 24 h, basal, primary screen (AID 1089); conditions: higher = more signal, called active from +8 up or from −8 down;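 also: growth of clinical yeast isolate S. cerevisiae YJM 789 seeded 1000 cells per well; test concentration not given here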
[3] = S. pombe growth modifiers, basal conditions – strain 972, OD600, 24 h, no modulator, primary screen (AID 1090);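 also: basal condition with compound alone and no growth modifier present; test concentration not given here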; conditions: S. pombe 972 growth, higher = more signal, called active from +8 up or from −8 down
[4] = budding yeast growth modifiers under rapamycin – strain BY4716, OD600, 96 h, primary screen (AID 1091); also: test concentration not given here; conditions: S. cerevisiae BY4716 + rapamycin, higher = more signal, called active from +8 up or from −8 down
[5] = molecular target: Torsin-1A-interacting protein 2 (Homo sapiens) (UniProt Q8NFQ8); assay: small molecules binding lysate-expressed LULL1 – cell lysate, human LULL1 lysate, 635/667 nm fluorescence, primary screen (AID 1092); conditions: small-molecule microarray, hLULL1 lysate binding, 635 nm fluorescence; higher = more signal;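 also: probe is lysate of COS7 cells overexpressing human LULL1; score merges per-feature 667 nm fluorescence with signal-to-noise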
Chain of Torsin-1A-interacting protein 2 (Homo sapiens) (Q8NFQ8 whole entry, looked up): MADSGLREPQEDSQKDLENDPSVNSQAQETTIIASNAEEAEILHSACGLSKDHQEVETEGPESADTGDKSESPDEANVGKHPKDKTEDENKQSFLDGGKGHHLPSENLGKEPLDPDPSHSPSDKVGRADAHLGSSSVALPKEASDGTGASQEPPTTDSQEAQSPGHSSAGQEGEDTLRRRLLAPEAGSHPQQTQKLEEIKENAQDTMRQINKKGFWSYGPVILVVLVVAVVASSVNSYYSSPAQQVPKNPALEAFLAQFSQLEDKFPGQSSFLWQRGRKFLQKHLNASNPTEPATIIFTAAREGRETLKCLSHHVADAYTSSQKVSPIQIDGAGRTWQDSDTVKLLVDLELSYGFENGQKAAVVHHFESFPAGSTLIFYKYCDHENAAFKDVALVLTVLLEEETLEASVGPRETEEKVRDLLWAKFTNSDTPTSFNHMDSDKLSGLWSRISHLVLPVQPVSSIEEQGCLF

[6] = optical density change of DRC41 E. coli – strain DRC41, OD650, 24 h, E. coli filamentation project, primary screen (AID 1093);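 also: MC1000 strain lacking acrAB efflux and sulA so SOS filamentation is blocked; test concentration not given here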; conditions: E. coli DRC41 growth, higher = more signal, called active from +8 up or from −8 down
[7] = probe aLefty2 binding to arrayed compounds – biochemical, biotinylated probe, 635/667 nm fluorescence, primary screen (AID 1094); conditions: small-molecule microarray, higher = more signal;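 also: score merges spot fluorescence near 667 nm with spot signal-to-noise ratio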
[8] = tested on: Noggin (protein binding on small-molecule microarray); assay: small molecules binding Noggin protein – biochemical, 635/667 nm fluorescence, primary screen (AID 1095); conditions: 635 nm fluorescence, higher = more signal;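 also: score merges 667 nm feature fluorescence with signal to noise over triplicate slides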
[9] = molecular target: Neurogenic locus notch homolog protein 3 (Homo sapiens) (UniProt Q9UM47); assay: small molecules binding NOTCH3 protein – biochemical, 635/667 nm fluorescence, primary screen (AID 1096); conditions: small-molecule microarray, 635 nm fluorescence, higher = more signal
Chain of Neurogenic locus notch homolog protein 3 (Homo sapiens) (Q9UM47 whole entry, looked up): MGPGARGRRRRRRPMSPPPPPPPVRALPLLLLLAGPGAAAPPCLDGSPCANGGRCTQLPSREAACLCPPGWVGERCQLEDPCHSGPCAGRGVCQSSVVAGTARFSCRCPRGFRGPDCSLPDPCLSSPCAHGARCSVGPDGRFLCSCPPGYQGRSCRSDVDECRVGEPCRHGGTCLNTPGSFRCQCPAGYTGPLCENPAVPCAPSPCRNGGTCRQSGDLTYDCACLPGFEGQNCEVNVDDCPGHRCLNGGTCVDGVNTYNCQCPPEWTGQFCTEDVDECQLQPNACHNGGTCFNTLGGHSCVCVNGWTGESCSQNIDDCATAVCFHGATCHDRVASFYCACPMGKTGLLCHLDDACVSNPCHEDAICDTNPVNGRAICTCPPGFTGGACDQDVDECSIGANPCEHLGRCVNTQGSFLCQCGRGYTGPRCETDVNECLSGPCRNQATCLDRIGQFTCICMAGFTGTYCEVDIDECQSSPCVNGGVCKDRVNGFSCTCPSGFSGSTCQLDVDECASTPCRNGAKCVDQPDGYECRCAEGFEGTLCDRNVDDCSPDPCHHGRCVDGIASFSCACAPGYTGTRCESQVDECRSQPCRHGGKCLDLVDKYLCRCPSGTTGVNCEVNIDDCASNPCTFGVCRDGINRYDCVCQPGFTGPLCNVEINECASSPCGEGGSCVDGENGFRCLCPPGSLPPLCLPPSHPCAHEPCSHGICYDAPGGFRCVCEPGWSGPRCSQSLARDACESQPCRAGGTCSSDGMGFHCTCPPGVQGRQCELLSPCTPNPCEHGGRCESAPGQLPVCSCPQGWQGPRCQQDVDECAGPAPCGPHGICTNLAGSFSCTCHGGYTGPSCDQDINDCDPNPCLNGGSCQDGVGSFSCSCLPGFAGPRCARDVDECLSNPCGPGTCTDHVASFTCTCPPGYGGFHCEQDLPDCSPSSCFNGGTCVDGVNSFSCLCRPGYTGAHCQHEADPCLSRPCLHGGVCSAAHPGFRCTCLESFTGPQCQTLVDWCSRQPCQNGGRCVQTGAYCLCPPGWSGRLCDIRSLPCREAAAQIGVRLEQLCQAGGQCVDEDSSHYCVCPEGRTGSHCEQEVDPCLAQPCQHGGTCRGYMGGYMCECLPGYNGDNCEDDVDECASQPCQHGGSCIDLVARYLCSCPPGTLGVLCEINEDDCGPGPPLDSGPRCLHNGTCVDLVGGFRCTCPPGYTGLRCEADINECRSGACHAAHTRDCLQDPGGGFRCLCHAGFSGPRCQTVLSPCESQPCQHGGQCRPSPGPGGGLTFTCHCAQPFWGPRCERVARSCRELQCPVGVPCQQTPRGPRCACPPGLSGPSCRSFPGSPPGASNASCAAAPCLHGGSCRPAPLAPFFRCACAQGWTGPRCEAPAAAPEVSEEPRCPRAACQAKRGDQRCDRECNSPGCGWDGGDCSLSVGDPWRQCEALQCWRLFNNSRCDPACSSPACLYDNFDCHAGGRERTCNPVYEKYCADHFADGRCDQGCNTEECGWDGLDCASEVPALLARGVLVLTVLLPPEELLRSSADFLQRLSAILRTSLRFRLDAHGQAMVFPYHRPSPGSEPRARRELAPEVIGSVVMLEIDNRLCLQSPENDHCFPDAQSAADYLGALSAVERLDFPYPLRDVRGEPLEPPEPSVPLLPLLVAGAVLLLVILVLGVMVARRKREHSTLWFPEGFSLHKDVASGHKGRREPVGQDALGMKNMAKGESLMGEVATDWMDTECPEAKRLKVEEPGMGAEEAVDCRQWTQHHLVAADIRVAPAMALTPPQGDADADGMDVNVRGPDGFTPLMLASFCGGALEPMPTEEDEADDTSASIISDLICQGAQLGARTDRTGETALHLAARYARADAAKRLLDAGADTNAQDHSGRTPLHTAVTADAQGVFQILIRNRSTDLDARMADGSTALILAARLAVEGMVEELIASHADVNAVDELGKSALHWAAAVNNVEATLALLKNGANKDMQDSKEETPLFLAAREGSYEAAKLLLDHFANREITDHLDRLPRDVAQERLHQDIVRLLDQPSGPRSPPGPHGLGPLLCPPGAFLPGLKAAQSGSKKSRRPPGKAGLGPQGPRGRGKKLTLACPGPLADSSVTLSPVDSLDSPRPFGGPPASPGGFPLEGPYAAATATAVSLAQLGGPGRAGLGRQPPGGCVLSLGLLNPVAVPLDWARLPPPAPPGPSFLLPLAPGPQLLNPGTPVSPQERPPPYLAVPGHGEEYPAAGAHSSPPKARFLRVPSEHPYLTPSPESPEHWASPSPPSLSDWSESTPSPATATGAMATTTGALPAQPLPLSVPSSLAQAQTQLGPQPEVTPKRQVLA

[10] = probe aEGFR binding to arrayed compounds – biochemical, biotinylated probe, 635/667 nm fluorescence, primary screen (AID 1097); conditions: small-molecule microarray, higher = more signal;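 also: probe is a biotinylated anti-EGFR antibody binding compounds printed on slides; score combines fluorescence near 667 nm and signal to noise of each spot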
[11] = tested on: Plasmodium falciparum Sir2 (PF13_0152, Sir2A); assay: Plasmodium falciparum Sir2A binding compounds – biochemical, small-molecule microarray, 635 nm fluorescence, primary screen (AID 1098); conditions: fluorescence 635 nm, higher = more signal;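 also: score merges spot fluorescence intensity with its signal-to-noise ratio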
[12] = probe aDKK1 binding to arrayed compounds – biochemical, biotinylated probe, 635/667 nm fluorescence, primary screen (AID 1099); conditions: small-molecule microarray, higher = more signal;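 also: score merges 667nm spot fluorescence with signal to noise across triplicate slides; reference of the scale not given here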
[13] = probe aCHRDL2 binding to arrayed compounds – biochemical, biotinylated probe, 635/667 nm fluorescence, primary screen (AID 1100); conditions: small-molecule microarray, higher = more signal
[14] = change in splice reporter luminescence, either direction, cell-based, HEK293, spliceosome inhibition project, primary screen (AID 1101); conditions: HEK293 splicing luciferase reporter, 24 h, higher = more signal, called active from +8 up or from −8 down;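 also: HEK293 cells carrying a splicing-competent luciferase reporter gene; test concentration not given here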
[15] = molecular target: Fibroblast growth factor 10 (Homo sapiens) (UniProt O15520); assay: compounds binding fibroblast growth factor 10 – biochemical, small-molecule microarray, 635 nm fluorescence, primary screen (AID 1102); conditions: FGF10 binding, fluorescence 635 nm, higher = more signal
Chain of Fibroblast growth factor 10 (Homo sapiens) (O15520 whole entry, looked up): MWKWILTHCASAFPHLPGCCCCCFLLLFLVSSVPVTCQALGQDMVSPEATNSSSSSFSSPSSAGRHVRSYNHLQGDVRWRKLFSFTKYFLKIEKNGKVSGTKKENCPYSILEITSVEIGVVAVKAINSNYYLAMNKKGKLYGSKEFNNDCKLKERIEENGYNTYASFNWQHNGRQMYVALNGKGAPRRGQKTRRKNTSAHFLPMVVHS

[16] = tested on: glycogen synthase kinase-3 (GSK3A per assay name; protocol says GSK3B); assay: compounds binding glycogen synthase kinase-3 – biochemical, small-molecule microarray, 635 nm fluorescence, GSK3A, primary screen (AID 1103); conditions: fluorescence 635 nm, higher = more signal; also: the record names both GSK3A and GSK3B
[17] = molecular target: Epidermal growth factor receptor (Homo sapiens) (UniProt P00533); assay: compounds binding epidermal growth factor receptor – biochemical, small-molecule microarray, 635 nm fluorescence, primary screen (AID 1104); conditions: EGFR binding, higher = more signal;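 also: score merges 667 nm emission intensity with spot signal to noise over triplicate slides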
Chain of Epidermal growth factor receptor (Homo sapiens) (P00533 whole entry, looked up): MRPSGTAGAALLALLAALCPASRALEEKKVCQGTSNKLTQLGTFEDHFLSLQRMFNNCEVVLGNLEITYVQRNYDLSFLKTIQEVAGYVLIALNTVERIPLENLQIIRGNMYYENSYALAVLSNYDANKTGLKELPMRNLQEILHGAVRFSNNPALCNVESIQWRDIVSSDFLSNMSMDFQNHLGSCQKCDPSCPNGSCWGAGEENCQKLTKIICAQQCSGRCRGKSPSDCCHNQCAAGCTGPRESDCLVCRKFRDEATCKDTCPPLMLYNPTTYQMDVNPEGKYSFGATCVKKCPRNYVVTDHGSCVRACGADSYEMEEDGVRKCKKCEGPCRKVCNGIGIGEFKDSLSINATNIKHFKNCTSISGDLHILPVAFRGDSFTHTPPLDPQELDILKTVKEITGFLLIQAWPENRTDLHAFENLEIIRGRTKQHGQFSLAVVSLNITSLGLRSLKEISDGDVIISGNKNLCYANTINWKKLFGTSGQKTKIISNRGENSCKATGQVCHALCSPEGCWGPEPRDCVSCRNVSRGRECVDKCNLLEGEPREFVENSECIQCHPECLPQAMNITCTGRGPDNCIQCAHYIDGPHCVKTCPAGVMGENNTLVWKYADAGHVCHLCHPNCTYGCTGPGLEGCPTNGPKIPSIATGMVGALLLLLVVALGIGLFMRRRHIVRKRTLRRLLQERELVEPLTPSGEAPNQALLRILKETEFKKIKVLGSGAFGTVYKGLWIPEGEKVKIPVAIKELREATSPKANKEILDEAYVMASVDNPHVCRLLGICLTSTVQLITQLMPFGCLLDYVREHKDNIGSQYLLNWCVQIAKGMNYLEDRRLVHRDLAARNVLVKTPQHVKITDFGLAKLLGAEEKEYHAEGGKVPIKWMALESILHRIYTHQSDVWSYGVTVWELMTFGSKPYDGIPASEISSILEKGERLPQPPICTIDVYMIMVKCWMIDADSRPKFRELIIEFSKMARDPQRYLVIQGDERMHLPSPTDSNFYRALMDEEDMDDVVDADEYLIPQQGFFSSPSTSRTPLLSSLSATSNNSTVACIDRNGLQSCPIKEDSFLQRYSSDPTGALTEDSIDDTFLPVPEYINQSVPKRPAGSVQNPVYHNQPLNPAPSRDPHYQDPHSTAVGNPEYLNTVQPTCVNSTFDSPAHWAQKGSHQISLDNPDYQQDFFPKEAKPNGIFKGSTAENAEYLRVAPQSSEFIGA

[18] = molecular target: Follistatin-related protein 3 (Homo sapiens) (UniProt O95633); assay: compounds binding follistatin-related protein 3 – biochemical, small-molecule microarray, 635 nm fluorescence, primary screen (AID 1105); conditions: FSTL3 binding, higher = more signal;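 also: score merges emission near 667 nm and signal to noise per printed spot across three slides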
Chain of Follistatin-related protein 3 (Homo sapiens) (O95633 whole entry, looked up): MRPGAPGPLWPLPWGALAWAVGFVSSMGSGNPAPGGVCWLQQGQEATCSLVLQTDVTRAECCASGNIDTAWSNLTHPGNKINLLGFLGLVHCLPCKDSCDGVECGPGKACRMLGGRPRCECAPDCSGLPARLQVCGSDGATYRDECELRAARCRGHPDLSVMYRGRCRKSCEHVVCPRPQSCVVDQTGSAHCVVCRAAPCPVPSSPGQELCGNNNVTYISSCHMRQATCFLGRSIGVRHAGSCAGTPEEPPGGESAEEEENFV

[19] = molecular target: Dickkopf-related protein 1 (Homo sapiens) (UniProt O94907); assay: small molecules binding DKK1 protein – biochemical, small-molecule microarray, 635 nm fluorescence scan, primary screen (AID 1106); conditions: higher = more signal;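 also: score merges emission near 667 nm with signal to noise over three replicate slides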
Chain of Dickkopf-related protein 1 (Homo sapiens) (O94907 whole entry, looked up): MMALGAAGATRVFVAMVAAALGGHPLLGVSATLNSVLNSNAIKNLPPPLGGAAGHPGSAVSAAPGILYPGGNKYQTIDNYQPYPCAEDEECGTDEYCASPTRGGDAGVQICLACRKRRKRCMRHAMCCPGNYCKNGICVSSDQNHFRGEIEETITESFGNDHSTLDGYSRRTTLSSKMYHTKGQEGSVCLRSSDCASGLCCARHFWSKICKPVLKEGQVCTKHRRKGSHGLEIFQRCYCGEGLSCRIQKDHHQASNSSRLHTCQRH

[20] = tested on: Inhibin beta A chain (activin A); assay: small molecules binding activin A – biochemical, small-molecule microarray, 635 nm fluorescence scan, primary screen (AID 1107); conditions: INHBA, higher = more signal;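 also: mouse activin A protein probed at 4.33 µg/mL on printed slides; score merges bound-protein fluorescence near 667 nm with spot signal-to-noise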

COc1ccc(O[C@H]2C=C[C@@H](c3ccccc3)O[C@@H]2COC(=O)CCC(C)=NOC(C)CN2CCCCc3nc(C)c(C)cc32)cc1 (stereo not given in full)
composite z-score [1]: -0.285 | z-score [2]: -0.258 (inactive) | z-score [3]: -1.87 (inactive) | z-score [4]: -0.889 (inactive) | composite z-score [5]: 0.283 | z-score [6]: 1.14 (inactive) | composite z-score [7]: -0.0769 | composite z-score [8]: 0.294 | composite z-score [9]: -1.33 | composite z-score [10]: -0.0614 | composite z-score [11]: 1.42 | composite z-score [12]: -0.0789 | composite z-score [13]: 0.208 | z-score [14]: -0.665 (inactive) | composite z-score [15]: -0.154 | composite z-score [16]: -0.86 | composite z-score [17]: -0.457 | composite z-score [18]: -0.106 | composite z-score [19]: -0.0649 | composite z-score [20]: 1.36

CC[C@@H](c1ccccc1)n1c(=O)n2n(c1=O)[C@H]1[C@H](O)[C@@H]3O[C@@H]3C(=NOCC=C(C)CCC=C(C)C)[C@H]1CC2
composite z-score [1]: 1.23 | z-score [2]: 0.676 (inactive) | z-score [3]: 0.052 (inactive) | z-score [4]: 1.28 (inactive) | composite z-score [5]: 1.54 | z-score [6]: -0.327 (inactive) | composite z-score [7]: -0.137 | composite z-score [8]: 1.33 | composite z-score [9]: 0.955 | composite z-score [10]: 0.14 | composite z-score [11]: 0.785 | composite z-score [12]: -0.156 | composite z-score [13]: -0.359 | z-score [14]: 1.95 (inactive) | composite z-score [15]: 0.524 | composite z-score [16]: 0.412 | composite z-score [17]: 0.446 | composite z-score [18]: 1.27 | composite z-score [19]: 0.916 | composite z-score [20]: 0.619

C=COC[C@H]1CN2[C@@H](CC[C@@H](C)[C@@H]2c2ccc(Br)cc2)C(=O)O1
composite z-score [1]: 1.4 | z-score [2]: -2.69 (inactive) | z-score [3]: -4.68 (inactive) | z-score [4]: -1.52 (inactive) | composite z-score [5]: 1.99 | z-score [6]: -0.0786 (inactive) | composite z-score [7]: -0.155 | composite z-score [8]: 0.372 | composite z-score [9]: 0.521 | composite z-score [10]: 0.0402 | composite z-score [11]: 0.729 | composite z-score [12]: -0.41 | composite z-score [13]: -0.601 | z-score [14]: -1.09 (inactive) | composite z-score [15]: 0.273 | composite z-score [16]: 0.665 | composite z-score [17]: 0.498 | composite z-score [18]: 0.694 | composite z-score [19]: 0.928 | composite z-score [20]: 0.611

O=C1C[C@@H](O)[C@@H](O)[C@@H]2[C@@H]3C(=O)N(c4cccc(Oc5ccccc5)c4)C(=O)[C@@H]3CC[C@@H]12
composite z-score [1]: 0.766 | z-score [2]: -0.336 (inactive) | z-score [3]: -0.444 (inactive) | z-score [4]: -0.622 (inactive) | composite z-score [5]: 1.42 | z-score [6]: 0.185 (inactive) | composite z-score [7]: -0.177 | composite z-score [8]: 0.468 | composite z-score [9]: 1.09 | composite z-score [10]: 0.126 | composite z-score [11]: 0.87 | composite z-score [12]: -0.0115 | composite z-score [13]: -0.464 | z-score [14]: 0.0249 (inactive) | composite z-score [15]: 0.806 | composite z-score [16]: 0.655 | composite z-score [17]: 0.387 | composite z-score [18]: 0.925 | composite z-score [19]: 0.987 | composite z-score [20]: -0.0789

C#CCCCON=C1C[C@@H](O)[C@@H](O)[C@@H]2[C@@H]3C(=O)N(CCC(=O)OCC)C(=O)[C@@H]3CC[C@@H]12
composite z-score [1]: -0.683 | z-score [2]: -0.969 (inactive) | z-score [3]: 0.068 (inactive) | z-score [4]: -0.664 (inactive) | composite z-score [5]: 0.654 | z-score [6]: 0.827 (inactive) | composite z-score [7]: 0.706 | composite z-score [8]: -1.1 | composite z-score [9]: -1.01 | composite z-score [10]: -0.152 | composite z-score [11]: -0.346 | composite z-score [12]: 1.17 | composite z-score [13]: 1.51 | z-score [14]: 0.907 (inactive) | composite z-score [15]: -0.0714 | composite z-score [16]: -0.493 | composite z-score [17]: -0.905 | composite z-score [18]: -0.911 | composite z-score [19]: -0.908 | composite z-score [20]: 0.459

CCOC(=O)[C@H](Cc1ccccc1)NC(=O)CCC1CC(OC(=O)NCc2ccc3c(c2)OCO3)CC2(CCCC(COC(=O)NCc3ccccc3)O2)O1 (stereo not given in full)
composite z-score [1]: 1.06 | z-score [2]: 0.284 (inactive) | z-score [3]: 0.158 (inactive) | z-score [4]: 0.942 (inactive) | composite z-score [5]: 1.27 | z-score [6]: 0.641 (inactive) | composite z-score [7]: -0.0174 | composite z-score [8]: 0.573 | composite z-score [9]: 0.941 | composite z-score [10]: -0.0084 | composite z-score [11]: 0.403 | composite z-score [12]: -0.125 | composite z-score [13]: -0.468 | z-score [14]: -1.03 (inactive) | composite z-score [15]: 1.02 | composite z-score [16]: 0.78 | composite z-score [17]: 0.361 | composite z-score [18]: 1.02 | composite z-score [19]: 0.606 | composite z-score [20]: -0.303

Cc1ccc(C2CC=C(C(=O)O)CN2S(=O)(=O)c2ccc(C)cc2)cc1 (stereo not given)
composite z-score [1]: 0.732 | z-score [2]: 0.0388 (inactive) | z-score [3]: 1.02 (inactive) | z-score [4]: 0.856 (inactive) | composite z-score [5]: 2.49 | z-score [6]: -1.16 (inactive) | composite z-score [7]: 0.0527 | composite z-score [8]: 0.153 | composite z-score [9]: 0.984 | composite z-score [10]: -0.071 | composite z-score [11]: 1.3 | composite z-score [12]: 0.135 | composite z-score [13]: 0.665 | z-score [14]: -0.16 (inactive) | composite z-score [15]: 0.31 | composite z-score [16]: 0.834 | composite z-score [17]: 0.201 | composite z-score [18]: 0.338 | composite z-score [19]: 0.0374 | composite z-score [20]: 0.584

O=C1C[C@@H](O)[C@@H](O)[C@@H]2[C@@H]3C(=O)N(Cc4ccc5c(c4)OCO5)C(=O)[C@@H]3CC[C@@H]12
composite z-score [1]: 0.555 | z-score [2]: 0.489 (inactive) | z-score [3]: 0.481 (inactive) | z-score [4]: -0.246 (inactive) | composite z-score [5]: 1.01 | z-score [6]: 0.701 (inactive) | composite z-score [7]: -0.072 | composite z-score [8]: 0.495 | composite z-score [9]: 1.12 | composite z-score [10]: 0.0414 | composite z-score [11]: 0.27 | composite z-score [12]: -0.159 | composite z-score [13]: -0.562 | z-score [14]: 0.706 (inactive) | composite z-score [15]: 0.715 | composite z-score [16]: 0.45 | composite z-score [17]: 0.428 | composite z-score [18]: 0.675 | composite z-score [19]: 0.78 | composite z-score [20]: 0.365

COc1ccc([Si](C)(C)[C@H]2[C@H](CCO)O[C@@]3(C(=O)N(Cc4cccc(NC(=O)[C@H](C)O)c4)c4ccccc43)[C@@H]2C)cc1
composite z-score [1]: 1.54 | z-score [2]: 1.62 (inactive) | z-score [3]: 0.562 (inactive) | z-score [4]: 7.56 (inactive) | composite z-score [5]: 2.47 | z-score [6]: 1.24 (inactive) | composite z-score [7]: -0.0664 | composite z-score [8]: 1.24 | composite z-score [9]: 1.09 | composite z-score [10]: -0.013 | composite z-score [11]: 1.01 | composite z-score [12]: -0.146 | composite z-score [13]: -0.026 | z-score [14]: -2.55 (inactive) | composite z-score [15]: 1.01 | composite z-score [16]: 0.738 | composite z-score [17]: 0.382 | composite z-score [18]: 0.901 | composite z-score [19]: 0.507 | composite z-score [20]: 0.106
